Measured values published in PubChem BioAssay AID488857 (Sanford-Burnham Center for Chemical Genomics, 2010).
In all, about 1,400 compounds went through this assay and about 560 (40%) were called active. The set was probably picked from earlier hits. The list shows a part of the results. A number with no mark means an inactive call.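 The calls were made as follows: active = mean inhibition over duplicate tests at 10 µM above 50%; inactive = the rest.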

Assay: ASC/caspase-1 reporter retest in S. cerevisiae at one dose, specificity check for NALP1 project (AID 488857)
Settings: S. cerevisiae ASC/Caspase-1, beta-galactosidase luminescence, 24 h; at 10 µM; stronger effect = higher value

Row | SMILES | inhibition
1 | CCCc1[nH]nc2c1C(c1ccoc1)C(C#N)=C(N)O2 (configuration not stated) | 43.1%
2 | Clc1ccc(N2CCN(c3cnc4ccccc4n3)CC2)cc1 | 29.9%
3 | O=C(c1nnsc1S(=O)c1ccc(Cl)cc1)N1CCOCC1 (configuration not stated) | 71.7% (active)
4 | COC(=O)N/N=C/c1ccc(-c2cccc(Cl)c2)o1 | 80.9% (active)
5 | CSc1nc(C)cc(OCCO)n1 | 40.9%
6 | S=C1SCN(Cc2cccnc2)CN1Cc1cccnc1 | 89.2% (active)
7 | CCCCOc1ccccc1NC(=O)c1ccco1 | 46.5%
8 | CC1CCCN(CCCOc2ccc(Cl)cc2Br)C1 (configuration not stated) | 64.8% (active)
9 | Cc1cccc(C)c1NC(=O)CSc1nc2ccccc2c(=O)[nH]1 | 34.6%
10 | COc1ccccc1C(=O)Nc1ccc(OCc2nnc3c4ccccc4c(C)nn23)cc1 | 45.4%
11 | c1ccc(-c2nc3cc4ccccc4cc3[nH]2)nc1 | 84.5% (active)
12 | Cc1ccc(/C=N/Nc2ccnc3cc(Cl)ccc23)c(C)c1 | 55% (active)
13 | COc1ccccc1CN(Cc1nc2ccccc2c(=O)[nH]1)C(=O)Nc1ccccc1 | 46.4%
14 | Cc1ccc(OCCCCN2CCCCC2)c(Br)c1 | 62.1% (active)
15 | O=C(c1ccco1)N1CCN(Cc2cn[nH]c2-c2cccc3ccccc23)CC1 | 26%
16 | CCOC(=O)C(=Cc1cc(=O)c(OC)co1)C(=O)OCC | 85.2% (active)
17 | CCOc1ccccc1NC(=O)/C=C/C(N)=O | 59.4% (active)
18 | COC(=O)c1ccc(Oc2ccc(S(=O)(=O)N3CCCCC3)cc2N)cc1 | 97.8% (active)
19 | c1ccc(-c2c[nH]c3[n+]2CCCCC3)cc1 | 52.4% (active)
20 | CC1CCCCN1C(=S)NCCc1ccccc1 (configuration not stated) | 59.1% (active)
21 | CC(C)(C#CCN1CCCCC1)OCCOC(c1ccccc1)c1ccccc1 | 30.2%

Row | SMILES | inhibition
22 | COC(=O)/C=C\C(=O)Nc1cccc([N+](=O)[O-])c1 | 42.8%
23 | O=C(CON=C1c2ccccc2-c2ccccc21)NC12CC3CC(CC(C3)C1)C2 | 33%
24 | CC(C)c1ccc(-c2c(C#N)c(N)nc3c2CCCCC3)cc1 | 23.8%
25 | Cc1cc2ccccn2c1C(C[N+](=O)[O-])c1ccc(N(C)C)cc1 (configuration not stated) | 21.9%
26 | C=C(C)C(=O)Nc1nnc(-c2cccs2)s1 | 36.6%
27 | CCCCN(CC)S(=O)(=O)c1ccccc1 | 8.05%
28 | CCCCCCCCCCOC(=O)Cn1c(COc2ccc(Cl)cc2)[n+](C)c2ccccc21 | 29.6%
29 | CS(=O)(=O)n1nc(-c2ccc(Cl)cc2)nc1SCc1ccccc1 | 48%
30 | COC(=O)c1ccc(/C=C(\C#N)C(=O)NC(C)c2ccccc2)cc1 (configuration not stated) | 43.5%
31 | COc1ccc(N2CCN(CC(=O)NC(=O)NCc3ccco3)CC2)cc1 | 33.3%
32 | COc1ccc(NC(=S)N(C(C)C)C2CCN(C(C)C)CC2)cc1Cl | 25.9%
33 | CCCCNC(=O)Nc1cc(C)on1 | 27.1%
34 | Cc1ccc(C(=O)NCCSCc2ccccc2)cc1[N+](=O)[O-] | 52.2% (active)
35 | CC1CCN(CCOc2cccc(Br)c2)CC1 | 43.1%
36 | Clc1ccc(OCCCN2CCCC2)cc1Cl | 40%
37 | CCC(C)C(=O)N1c2ccccc2C(=C2SC(C(=O)OC)=C(C(=O)OC)S2)C(=S)C1(C)C (configuration not stated) | 51.8% (active)
38 | CCCCCCCCCCCCCCCCn1cc[n+](CC(C)=O)c1 | 80.2% (active)
39 | O=C(Cc1ccc(-n2c(=O)[nH]c3ccccc3c2=O)cc1)N1CCN(c2ccccc2)CC1 | 17.4%
40 | Nc1nc(-c2ccco2)nn1S(=O)(=O)c1ccccc1 | 21.7%
41 | O=C1CSC(=S)N1c1cccc(O)c1 | 98.8% (active)
42 | Cc1ccc(C)c(NC(=O)c2ccc(OC(=O)c3ccco3)cc2)c1 | 35.5%

Row | SMILES | inhibition
43 | Cc1[nH][nH]c(=O)c1C(c1ccc(-c2ccc(Cl)c(Cl)c2)o1)c1c(C)[nH][nH]c1=O | 39.9%
44 | CCSc1nnc(NC(=O)c2ccc(C)o2)s1 | 59.5% (active)
45 | CN(Cc1ccccc1)c1ncnc2c1cnn2-c1ccccc1 | 66.2% (active)
46 | CCc1cccc(OCCN2CCCC2)c1 | 41.1%
47 | COc1ccc(-c2nc(CCNC(=O)c3cccs3)cs2)cc1 | 54.7% (active)
48 | CNC(=S)N/N=C/c1cc(Br)cc(Br)c1O | 85.5% (active)
49 | COc1ccc(/C=N/N2CCOCC2)cc1COc1ccc(Cl)cc1 | 61% (active)
50 | CC(C)c1ccc(CN2CCN(C(=O)CCl)CC2)cc1 | 35.6%
51 | CC(=O)N(C1=C(Cl)C(=O)c2ccccc2C1=O)C1CCCCC1 | 50.3% (active)
52 | Cc1ccc(Cn2nnnc2CN2CCC(c3nc4ccc(Cl)cc4[nH]3)CC2)cc1 | 31.4%
53 | COc1cccc(NC(=O)Cn2cnc3sc(C)c(S(=O)(=O)N4CCCCC4)c3c2=O)c1 | 30.9%
54 | O=C1C=CC(=O)N1c1ccc(OC(F)F)cc1 | 71% (active)
55 | Cc1ccc(C)c(NC(=O)CSc2nnc(-c3ccccc3)o2)c1 | 45.4%
56 | Cc1cc(C(C)(C)C)cc(S(=O)(=O)Nc2ccc(O)c(C(=O)O)c2)c1C | 27.8%
57 | Cc1cccc(/C(N)=N/OC(=O)c2cccc3ccccc23)c1 | 52.9% (active)
58 | CCn1c(SCC(=O)Nc2oc(-c3ccccc3)c(-c3ccccc3)c2C#N)nnc1-c1cc(OC)cc(OC)c1 | 25.9%
59 | COc1cc2nc(Cl)nc(N3CCN(C)CC3)c2cc1OC | 30%
60 | Cc1ccc2nc(N(CCCN(C)C)C(=O)c3sc4ccccc4c3Cl)sc2c1 | 31.8%
61 | Cc1ccc(-c2csc(NC(=O)c3ccc(F)cc3)c2C(=O)O)cc1 | 93.8% (active)
62 | Cc1ccc(CC(=O)Nc2ccccc2-c2ccccc2)cc1C | 34.3%
